The values that follow come from PubChem BioAssay (EPA / NIEHS).

“And” between values parts separate entries of the source, which are not always exact repeats. Equal entries are not always repeated. A structure can be active in one record and inactive in another. The source made the active and inactive calls. How the source made its calls: active means hit-call score of the fitted dose curve at least 0.9, where 1 is the maximum; inactive means score below 0.9.

A short description of test [1]: ATG_PBREM_CIS: Attagene CIS-FACTORIAL HepG2 Assay for human Phenobarbital-responsive Enhancer Module (PBREM) (AID 2282955). To be noted: HepG2 PBREM cis-reporter, Attagene multiplexed transcription; actives raise or lower the signal. An outline of the steps:
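After a 24 h incubation with test chemical, transfected HepG2 cells yield total RNA; reporter-specific RT-PCR products are fluorescently labelled, HpaI-digested and resolved by capillary electrophoresis against ROX size standards.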

Test [2] concerns the target Paired box protein Pax-6 (Homo sapiens) (UniProt P26367). Kind of test: ATG_Pax6_CIS: Attagene CIS-FACTORIAL HepG2 Assay for human Paired Box 6 (PAX6) (AID 2282956). To be noted: HepG2 CIS-FACTORIAL PAX6 reporter transcription, RNA readout; actives raise or lower the signal. The procedure, abridged: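 Readout: reporter transcript fluorescence after RT-PCR and capillary electrophoresis. Cells: HepG2, transiently transfected with cis-regulated MRTUs. Exposure 24 h. Gain or loss of signal fitted bidirectionally relative to DMSO.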

A short description of test [3]: ATG_PXRE_CIS: Attagene CIS-FACTORIAL HepG2 Assay for human Pregnane X Receptor Element (PXRE) (AID 2282957). As to conditions: HepG2 Attagene CIS-FACTORIAL PXRE reporter, mRNA; actives raise or lower the signal. The procedure, abridged: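 Reporter transcripts under endogenous PXR-responsive cis-regulation quantified from total RNA of transfected HepG2 cells 24 h post-dosing, via RT-PCR with fluorescent primer extension and capillary electrophoresis. Gain or loss of signal fitted against DMSO baseline.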

A short description of test [4]: ATG_PPRE_CIS: Attagene CIS-FACTORIAL HepG2 Assay for human Peroxisome Proliferator-activated Response Element (PPRE) (AID 2282958). To be noted: HepG2 PPRE cis-element reporter, Attagene transcription factor profiling; actives raise or lower the signal. An outline of the steps: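 Multiplexed reporter transcription units under cis-regulatory promoters were transfected into HepG2 cells to capture endogenous factor activity. A 24 h incubation preceded RNA isolation and fluorescent RT-PCR fragment analysis.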

Test [5] in a line: ATG_RORE_CIS: Attagene CIS-FACTORIAL HepG2 Assay for human RAR-related Orphan Receptor Element (RORE) (AID 2282959). To be noted: HepG2 Attagene cis-factorial RORE reporter, mRNA; actives raise or lower the signal. The procedure, abridged: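 Fluorescence intensity of reporter-specific cDNA fragments, separated by capillary electrophoresis, gives the signal. Source: HepG2 liver cells transiently transfected with cis-element reporters and exposed 24 h; DMSO-normalized bidirectional fit.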

A short description of test [6]: ATG_Sox_CIS: Attagene CIS-FACTORIAL HepG2 Assay for human SRY-box transcription factor (SOX) (AID 2282960). As to conditions: HepG2 Attagene cis-factorial SOX reporter, mRNA; actives raise or lower the signal. An outline of the steps:
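After 24 h of chemical treatment, transfected HepG2 reporter cells are lysed for total RNA. Transcript levels come from RT-PCR with labelled primer extension and capillary electrophoresis, analysed bidirectionally versus DMSO.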

For test [7], the target named is Transcription factor Sp1 (Homo sapiens) (UniProt P08047). Nature of the test: ATG_Sp1_CIS: Attagene CIS-FACTORIAL HepG2 Assay for human Specificity Protein 1 (Sp1) (AID 2282961). To be noted: HepG2 Sp1 cis-reporter transcription, actives raise or lower the signal. The procedure, abridged:
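Sp1-driven reporter mRNA, read as capillary electrophoresis fluorescence after RT-PCR, in transiently transfected HepG2 cells dosed for 24 h; signal change in either direction relative to DMSO.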

Test [8] can be described thus: ATG_SREBP_CIS: Attagene CIS-FACTORIAL HepG2 Assay for human Sterol Regulatory Element Binding (SREBP) (AID 2282962). As to conditions: HepG2 Attagene cis-factorial SREBP reporter, mRNA; actives raise or lower the signal. The procedure, abridged: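 Readout: fluorescent reporter-transcript peaks resolved by capillary electrophoresis after RT-PCR. Cells were human HepG2 carrying transfected cis-promoter reporter constructs, dosed for 24 h. Gain or loss of signal was fitted against DMSO controls.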

Test [9] deals with Signal transducer and activator of transcription 3 (Homo sapiens) (UniProt P40763). Nature of the test: ATG_STAT3_CIS: Attagene CIS-FACTORIAL HepG2 Assay for human Signal Transducer and Activator of Transcription 3 (STAT3) (AID 2282963). As to conditions: HepG2, Attagene cis-factorial STAT3 reporter transcription; actives raise or lower the signal. The procedure, abridged:
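HepG2, MRTU-transfected, 24 h dosing. RNA → RT → PCR → FAM label → HpaI → CE. Bidirectional fit vs DMSO.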

Test [10] can be described thus: ATG_TA_CIS: Attagene CIS-FACTORIAL HepG2 Assay for human TA Basal Promoter (AID 2282964). To be noted: HepG2 Attagene CIS-factorial TA basal promoter reporter; actives raise or lower the signal. An outline of the steps:
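Background-control readout: TA basal promoter reporter mRNA, fitted in both directions relative to DMSO. Measured by RT-PCR and capillary electrophoresis 24 hours after treating HepG2 human liver cells transiently carrying multiplexed cis-regulated reporter constructs.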

Chain of Signal transducer and activator of transcription 3 (Homo sapiens) (P40763 whole entry, looked up): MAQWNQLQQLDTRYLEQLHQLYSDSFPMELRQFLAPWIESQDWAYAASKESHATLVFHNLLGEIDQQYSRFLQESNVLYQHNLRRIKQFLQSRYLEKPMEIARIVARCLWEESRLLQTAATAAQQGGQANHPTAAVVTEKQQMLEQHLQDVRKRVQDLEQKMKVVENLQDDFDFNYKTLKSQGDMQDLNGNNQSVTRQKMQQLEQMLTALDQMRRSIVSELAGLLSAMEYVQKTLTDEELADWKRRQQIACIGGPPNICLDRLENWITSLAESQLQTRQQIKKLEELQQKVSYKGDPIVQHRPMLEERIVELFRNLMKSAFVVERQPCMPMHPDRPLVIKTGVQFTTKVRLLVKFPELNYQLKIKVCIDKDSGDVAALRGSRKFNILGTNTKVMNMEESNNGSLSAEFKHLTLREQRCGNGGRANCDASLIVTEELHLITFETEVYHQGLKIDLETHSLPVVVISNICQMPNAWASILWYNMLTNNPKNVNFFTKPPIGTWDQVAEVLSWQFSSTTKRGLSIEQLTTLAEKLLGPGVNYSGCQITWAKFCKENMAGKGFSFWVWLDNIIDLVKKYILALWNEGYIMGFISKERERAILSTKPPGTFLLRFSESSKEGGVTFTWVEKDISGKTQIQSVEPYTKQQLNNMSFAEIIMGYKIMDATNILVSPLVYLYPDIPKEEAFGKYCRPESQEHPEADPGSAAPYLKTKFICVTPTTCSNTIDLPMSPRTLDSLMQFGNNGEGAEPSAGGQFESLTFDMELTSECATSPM
Chain of Transcription factor Sp1 (Homo sapiens) (P08047 whole entry, looked up): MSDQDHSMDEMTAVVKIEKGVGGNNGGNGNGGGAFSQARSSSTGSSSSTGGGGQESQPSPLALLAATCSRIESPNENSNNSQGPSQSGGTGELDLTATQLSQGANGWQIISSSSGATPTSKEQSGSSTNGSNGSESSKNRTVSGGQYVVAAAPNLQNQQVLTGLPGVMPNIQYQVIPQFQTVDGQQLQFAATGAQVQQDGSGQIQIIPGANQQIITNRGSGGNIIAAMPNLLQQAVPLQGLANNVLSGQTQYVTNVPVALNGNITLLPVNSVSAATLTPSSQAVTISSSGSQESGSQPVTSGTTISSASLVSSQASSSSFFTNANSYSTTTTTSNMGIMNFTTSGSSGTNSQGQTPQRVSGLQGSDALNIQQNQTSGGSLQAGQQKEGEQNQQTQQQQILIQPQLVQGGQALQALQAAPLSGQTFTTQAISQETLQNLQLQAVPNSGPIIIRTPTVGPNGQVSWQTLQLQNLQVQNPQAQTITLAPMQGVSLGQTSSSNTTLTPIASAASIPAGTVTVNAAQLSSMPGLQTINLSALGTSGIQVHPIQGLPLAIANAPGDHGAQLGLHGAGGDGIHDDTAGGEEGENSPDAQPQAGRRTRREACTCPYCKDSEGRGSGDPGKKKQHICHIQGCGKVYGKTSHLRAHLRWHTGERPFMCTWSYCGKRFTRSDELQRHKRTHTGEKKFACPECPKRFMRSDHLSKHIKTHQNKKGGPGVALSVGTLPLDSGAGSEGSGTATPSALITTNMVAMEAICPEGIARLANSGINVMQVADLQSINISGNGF
Chain of Paired box protein Pax-6 (Homo sapiens) (P26367 whole entry, looked up): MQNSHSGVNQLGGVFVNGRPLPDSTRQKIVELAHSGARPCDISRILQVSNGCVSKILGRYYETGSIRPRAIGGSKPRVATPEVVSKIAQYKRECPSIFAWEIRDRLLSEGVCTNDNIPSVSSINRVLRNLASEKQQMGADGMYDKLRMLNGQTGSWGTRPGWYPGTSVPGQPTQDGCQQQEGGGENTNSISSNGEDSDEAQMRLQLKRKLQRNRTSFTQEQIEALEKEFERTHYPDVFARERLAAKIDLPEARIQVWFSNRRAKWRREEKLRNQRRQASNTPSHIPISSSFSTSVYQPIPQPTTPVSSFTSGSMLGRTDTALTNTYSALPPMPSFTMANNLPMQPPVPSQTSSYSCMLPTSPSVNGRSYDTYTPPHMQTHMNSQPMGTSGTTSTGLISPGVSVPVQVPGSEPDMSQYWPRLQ

For `CC1=C(/C=C/C(C)=C/C=C/C(C)=C/C(=O)O)C(C)(C)CCC1`, the AC50 is 6.62 µM (active) in [1]; 42.8 µM (active) in test [2]; 1.48 µM (active) and 1.26 µM (active) in test [3]; 43.6 nM (active) and 9.62 µM (active) in test [4]; 8.89 µM (active) in test [5]; 51.1 µM (active) and 24.6 µM (active) in test [6]. Also, the results for the concentration at half-maximal activity (AC50) in test [7] and in [10] were 11.9 µM (active) and 21.4 µM (active), respectively. Moreover, the result in test [1], in test [2], in test [5], in test [7], in test [8] and in test [9] was inactive. For the same compound, the compound was classed as inactive in test [10].

With `Cc1cc(C)c(O)c(C)c1`, the result in test [1], in test [2], in test [3], in test [4], in test [5] and in test [6] was inactive. For the same compound, the compound was classed as inactive in [7], in test [8], in test [9] and in test [10].

As for `O=C(/C=C/c1ccc(O)cc1)CC(=O)/C=C/c1ccc(O)cc1`, the outcome in test [1], in test [3], in test [4], in [7], in test [8] and in [9] was inactive. In test [10], the compound was called inactive. In addition, the AC50 in test [2] was 14.6 µM (active); in [5], 2.56 µM (active); in test [6], 25.7 µM (active).

Regarding `CCOC(=O)CC(O)(CC(=O)OCC)C(=O)OCC`, the outcome in [1], in test [2], in test [3], in test [5], in [6] and in test [7] was inactive. Further, the compound was called inactive in [8], in test [9] and in test [10]. Further, the AC50 in test [3] is 50.4 µM (active).

In the case of `CCCOc1sc(C(=O)N2CCC(c3cc(CN)ccc3F)CC2)c(C)c1Br`, the result in [1], in test [2], in test [4], in [5], in test [6] and in test [7] was inactive. In addition, the compound was classed as inactive in test [9] and in [10]. The AC50 was 2.09 µM (active) in [3] and 3.7 µM (active) in [8].

On to `O=c1c(-c2ccc(O)cc2)coc2cc(O)ccc12`, for which the outcome in test [1], in [2], in test [3], in [4], in test [5] and in test [6] was inactive. The result in test [7], in test [8], in test [9] and in test [10] was inactive. The AC50 in [4] was 42 µM (active) and 52.3 µM (active); in test [7], 38.8 µM (active); in test [8], 47.5 µM (active) and 91.4 µM (active).

Regarding `CCCCC[C@H](O)CC(=O)CCc1ccc(O)c(OC)c1`, the result in [1], in test [2], in test [4], in test [5], in test [6] and in test [8] was inactive. The result in test [9] and in test [10] was inactive. The AC50 is 18.1 µM (active) in test [3] and 166 µM (active) in test [7].

Regarding `CC[C@H](C)[C@@H](C(=O)O)n1sc2ccccc2c1=O`, the result in test [1], in test [2], in test [3], in test [4], in test [5] and in [6] was inactive. The result in test [7], in test [8], in test [9] and in test [10] was inactive.

For the compound `CC(C)(C)CC(C)(C)c1ccc(O)c(-n2nc3ccccc3n2)c1`, the outcome in test [1], in test [2], in test [4], in test [5], in test [6] and in test [7] was inactive. For the same compound, the result in test [8], in test [9] and in test [10] was inactive. In addition, in test [3], the AC50 was 1.15 µM (active).

With `CC(C)(C)c1cc(C(C)(C)C)c(O)c(C(C)(C)C)c1`, the outcome in [1], in test [2], in test [5], in [6], in test [7] and in test [8] was inactive. The compound was classed as inactive in [9] and in test [10]. Further, the AC50 in test [3] was 3.08 µM (active) and 6.33 µM (active); in test [4], 416 nM (active) and 8.82 µM (active); in test [7], 80.6 µM (active); in test [8], 11.7 µM (active).

For the compound `Nc1cccc2c(N)cccc12`, the outcome in test [1], in test [2], in [3], in test [4], in test [5] and in test [6] was inactive. The compound was called inactive in test [7], in test [8], in [9] and in test [10].

For the compound `c1ccc2c(c1)ccc1ccccc12`, the result in test [1], in test [2], in [4], in test [5], in test [6] and in [7] was inactive. In addition, the result in [8], in test [9] and in test [10] was inactive. Besides, the half-maximal activity concentration (AC50) in test [3] was 58.4 µM (active).

With `NC(=O)N1C(=O)C(C(=O)c2cc(Cl)cs2)c2cc(F)c(Cl)cc21` (centres undefined), the AC50 in [1] is 11 µM (active); in [3] it was 4.07 µM (active); in test [5], 13.7 µM (active); in test [8], 4.78 µM (active). Further, the result in test [2], in [4], in test [6], in test [7], in test [9] and in test [10] was inactive.

As for `OCCC(F)(F)C(F)(F)C(F)(F)C(F)(F)C(F)(F)C(F)(F)F`, the result in test [1], in [2], in [3], in test [4], in [5] and in test [6] was inactive. In addition, the outcome in test [7], in test [8], in test [9] and in [10] was inactive. The AC50 in test [2] was 176 µM (active); in test [8] it was 100 µM (active).

For `O=C(O)Cc1cc(I)c(Oc2cc(I)c(O)c(I)c2)c(I)c1`, the AC50 is 113 µM (active) and 17.5 µM (active) in test [1]; 67 µM (active) in [2]; 4.68 µM (active) and 13.3 µM (active) in test [4]; 53.6 µM (active) and 10.8 µM (active) in [5]; 23.4 µM (active) and 18.1 µM (active) in [6]; 31.3 µM (active) and 17 µM (active) in test [7]. For the same compound, the AC50 in [8] is 4.05 µM (active) and 5.53 µM (active); in test [10] it was 84.2 µM (active). Besides, the compound was classed as inactive in test [2], in test [3], in [9] and in [10].

Take `O=C(OCCOCCOC(=O)c1ccccc1)c1ccccc1`: the result in [1], in test [2], in [3], in test [4], in [5] and in test [6] was inactive. The outcome in [7], in [8], in test [9] and in [10] was inactive.

The AC50 is the concentration at which the activity in the assay is half-maximal.
